Assay results published in PubChem BioAssay (NCI).
Where “and” joins values, the source holds several entries; their conditions need not be identical. Equal values may be shown once. This is part of a sample that, as a whole, favours compounds with a hit. Of some 79,000 tested, about 15% had one in any assay. Some compounds were tested as several samples or in several runs, with calls that do not always agree. Calls of active or inactive are those of the source. Rule as the data show it: active = growth inhibition above about 70%; inactive = the rest.

What was measured:
[1] = NCI Yeast Anticancer Drug Screen. Data for the rad50 strain (AID 155);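 also: 0% = growth of vehicle-only cultures of the same strain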; details: S. cerevisiae rad50 strain growth inhibition; at 50.0 µM; stronger effect = higher value
Outline: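 Yeast carrying a defined DNA repair defect were exposed to test compounds, and growth was compared with vehicle-treated controls to give percent inhibition.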

[2] = NCI Yeast Anticancer Drug Screen. Data for the mec2-1 strain (AID 157); details: S. cerevisiae mec2-1 strain, at 50.0 µM, stronger effect = higher value
Outline: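 Each compound was tested on mec2-1 yeast, a strain altered in DNA damage repair or cell cycle control. Growth inhibition is reported relative to vehicle.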

[3] = NCI Yeast Anticancer Drug Screen. Data for the sgs1 mgt1 strain (AID 161);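 also: 0% = growth of cultures given vehicle only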; details: S. cerevisiae sgs1 mgt1 strain, at 50.0 µM, stronger effect = higher value
Outline: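 Test agents were incubated with a DNA-repair-mutant yeast strain. Growth was then read and compared against vehicle-treated controls.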

[4] = NCI Yeast Anticancer Drug Screen. Data for the cln2 rad14 strain (AID 165);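 also: 0% = growth equal to vehicle treated cultures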; details: S. cerevisiae cln2 rad14 strain, at 50.0 µM, stronger effect = higher value
Outline: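 Test compounds were added to cln2 rad14 yeast cultures; inhibition of growth was then determined by comparison with vehicle treatment.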

[5] = NCI Yeast Anticancer Drug Screen. Data for the bub3 strain (AID 167); details: S. cerevisiae bub3 mutant strain, at 50.0 µM, stronger effect = higher value
Outline: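 Compounds were applied to a genetically altered yeast strain carrying a cell-cycle control defect. Growth inhibition was scored against vehicle-treated controls.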

[6] = NCI Yeast Anticancer Drug Screen. Data for the mlh1 rad18 strain (AID 175); details: S. cerevisiae mlh1 rad18 strain growth inhibition; at 50.0 µM; stronger effect = higher value
Outline: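 Inhibition values reflect reduced growth of mutant yeast versus vehicle-treated controls following compound exposure; the mutations affect DNA damage repair.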

Measured: growth inhibition

N=C(N)SCCc1ccccn1
inactive: [1] -30.3% and -8.8% | [2] -27.9% and -24.2% | [3] -35.1% and -28% | [4] -16.1% and -19.4% | [5] -44% and -39.1% | [6] -18.4% and -1.55%

C1=C(c2cccc3ccccc23)CCCC1
inactive: [1] -2.85% and 18.2% | [2] 7.45% and -4.1% | [3] -12.4% and -5.1% | [4] -0.1% and 8.1% | [5] 2.65% and 11.7% | [6] 6.9% and -9.2%

CCSC(SCC)C(OC(C)=O)C(OC(C)=O)C(COC(C)=O)OC(C)=O (stereo unspecified)
inactive: [1] -2.1% and -16.1% | [2] -2.3% and -2.8% | [3] 8.1% and 4.4% | [4] -40% and -18.2% | [5] -7.25% and -3.55% | [6] 16.6% and 10.9%

CC12CCC(C(=O)OC1=O)C2(C)C (stereo unspecified)
inactive: [1] 3.8% and -0.45% | [2] -8.2% and 4.05% | [3] -46.8% and -13.5% | [4] 28.1% and -51% | [5] -29.8% and 0.35% | [6] -55% and -0.75%

CC1(C)Cc2[nH]c3ccccc3c2C(C)(C)N1
inactive: [1] -35% and 6.55% | [2] -16.4% and 23.3% | [3] -6.35% and 14.5% | [4] -64% and -6.15% | [5] -4.5% and 12.5% | [6] 3.8% and 10.5%

CC(CCC(=O)O)C(=O)O (stereo unspecified)
inactive: [1] -16% and 17.4% | [2] -7.65% and -15.8% | [3] -8.6% and -4.6% | [4] -5.7% and 0.25% | [5] 4.95% and 11.3% | [6] -8.5% and 9.8%

Cc1cc(=O)[nH]c2ccccc12
inactive: [1] 26.6% and 14% | [2] -6.3% and -2.8% | [3] -7.8% and -30.9% | [4] 6.3% and 21.8% | [5] 7.05% and -10.1% | [6] 6.45% and 12.5%

CC(=O)OCC1OC(n2cnc3c(N)ncnc32)C(OC(C)=O)C1OC(C)=O (stereo unspecified)
inactive: [1] 3.05% and 8.1% | [2] -8.9% and -3.3% | [3] 18.8% and 0.2% | [4] 14.2% and 11.4% | [5] 5.3% and -0.8% | [6] 18.1% and -0.25%

O=C1OC(c2ccccc2)=N/C1=C\c1ccccc1O
inactive: [1] -4.65% and -9.75% | [2] -13.2% and -16.3% | [3] -0.2% and -1.3% | [4] 2.6% and 7.3% | [5] -1.7% and -13.6% | [6] -21.1% and -0.55%

c1ccc(Cc2nc3ccccc3[nH]2)cc1
inactive: [1] -13.5% and -2.5% | [2] -33.8% and -4.1% | [3] -10.4% and -18.9% | [4] -4.9% and 2.65% | [5] -28.8% and -13.8% | [6] 0.7% and -16.4%

COc1ccc2c(=O)c(C)c(-c3ccccc3)oc2c1CN(C)C
inactive: [1] 5.85% and -33.4% | [2] -40.1% and -38.5% | [3] 10.3% and -26.6% | [4] 9.8% and -0.05% | [5] -22.6% and -24.3% | [6] 2% and -28.3%

O=c1[nH]c2[nH]c(=S)[nH]c(=S)c2[nH]1
inactive: [1] -19.7% and 13.8% | [2] 8.45% and -2.5% | [3] -17.5% and -4.85% | [4] 13.8% and -41.7% | [5] -24.7% and -10.8% | [6] -20.1% and -0.3%

Cn1c(=O)c(Br)cn(C2OC(CO)C3OC32)c1=O (stereo unspecified)
inactive: [1] -6.35% and -9.05% | [2] -0.8% and -4.2% | [3] 18.1% and 4.9% | [4] -19.4% and -15.4% | [5] 25.4% and -4.1% | [6] 4.15% and -0.65%

C=CCC1=C(C)C(OC(=O)C=C(C)C)CC1=O (stereo unspecified)
inactive: [1] 19.8% and -4.3% | [2] -4% and -13.8% | [3] -6.15% and -6% | [4] 0.25% and -26.2% | [5] 3.6% and -13.3% | [6] -22% and -37%

CC(OC(=O)c1ccccc1)C(OC(=O)c1ccccc1)C(OC(=O)c1ccccc1)c1cnn(-c2ccccc2)n1 (stereo unspecified)
inactive: [1] 14.8% and 35.7% | [2] -2.35% and -1.9% | [3] 24.8% and 3.35% | [4] 19.1% and -9.45% | [5] 10.1% and 16.1% | [6] 6.7% and 32%

Cn1cc(NC(=O)c2cc(NC(=O)c3cc(NC=O)cn3C)cn2C)cc1C(=O)NCCC(=N)N
-1.75% (inactive) and 91.3% (active): [5]
5.1% (inactive) and 89.8% (active): [1]
6.75% (inactive) and 91.5% (active): [2]
-2.2% (inactive) and 91.7% (active): [3]
22.9% (inactive) and 88.5% (active): [4]
12.9% (inactive) and 90% (active): [6]

O=[N+]([O-])c1ccc(N=Cc2ccc(Cl)cc2)cc1
inactive: [1] -0.2% and 4.6% | [2] -6.05% and 4.9% | [3] -23.2% and -2.25% | [4] -0.2% and -40.4% | [5] 5.85% and 7.9% | [6] -4.15% and -3.05%

COC1OC2COCOC2C(O)C1O (stereo unspecified)
inactive: [1] 16.4% and 11.6% | [2] 17.1% and 7.85% | [3] 10.9% and 1.8% | [4] -53.6% and -34.5% | [5] 14.9% and 8.8% | [6] -4.9% and 5.65%

COCc1cc(C)c(C#N)c(=O)[nH]1
inactive: [1] -2.35% and 9.35% | [2] 1.5% and 5.35% | [3] -5% and -8.7% | [4] 17.9% and -3.65% | [5] 13.3% and -7.55% | [6] -3.9% and 0.85%

CCOC(=O)C(CC(C(=O)OCC)C(=O)OCC)C(=O)OCC
inactive: [1] -21.1% and -11.8% | [2] -15.1% and -16.2% | [3] -6.3% and -20.6% | [4] 10.7% and -16.1% | [5] 10.8% and -12.5% | [6] -25.1% and -9.15%

CCOC(=O)C(N)CCSC (stereo unspecified)
inactive: [1] -22.8% and -14.2% | [2] -14.3% and -7.65% | [3] -13.8% and -1% | [4] -39.4% and -16.6% | [5] -13.3% and -8.95% | [6] -5.05% and -17.5%
